# From PubChem BioAssay AID1347146 (National Center for Advancing Translational Sciences (NCATS), 2019)
# Results filed as inconclusive are left out. Calls of active or inactive are those of the source. Calls come from the whole dose curve; as a rule, active = well fitted inhibition curve with a large enough effect; inconclusive = small, poorly fitted or top-dose-only effect; inactive = no such curve, though single readings can be large or run the other way.
# Molecular target: Nicotinamide N-methyltransferase (Homo sapiens) (UniProt P40261)
# Assay: qHTS Assay for Inhibitors of N-terminal methyltransferase 1 (NTMT1): NNMT MTaseGlo counterscreen assay;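 for activity change, negative = inhibition: plate controls were DMSO without inhibitor for no effect and no-enzyme control for full effect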
# Conditions: NNMT enzyme, MTase-Glo luminescence counterscreen; series mostly up to 57.1 µM; activity change, negative = inhibition: at the top concentration
# How it was run: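 Luminescent MTase-Glo read-out of SAH from nicotinamide methylation: 1 µM nicotinamide, 100 µM SAM, 125 nM NNMT, 30 min RT after ~15 min compound preincubation. Values normalized to no-enzyme/DMSO controls, Hill-fitted.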
# Potency is the fitted concentration of half-maximal effect.
# Nicotinamide N-methyltransferase (Homo sapiens), sequence (P40261 whole entry, looked up): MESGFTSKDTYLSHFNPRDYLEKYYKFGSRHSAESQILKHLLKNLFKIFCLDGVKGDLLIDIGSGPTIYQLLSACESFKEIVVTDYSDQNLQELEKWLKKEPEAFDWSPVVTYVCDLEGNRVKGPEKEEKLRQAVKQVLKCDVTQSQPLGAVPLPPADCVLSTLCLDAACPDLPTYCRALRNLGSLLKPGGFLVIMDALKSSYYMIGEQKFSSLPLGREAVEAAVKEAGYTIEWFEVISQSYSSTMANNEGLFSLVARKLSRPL
Structure (SMILES),"activity change, negative = inhibition",Potency
COc1cc2c(NC3CCN(C)CC3)nc(N3CCCCC3)nc2cc1OCCCN(C)C,-16.6% (inactive),
C[C@]12C[C@H](O)[C@H]3[C@@H](CCC4=CC(=O)CC[C@@]43C)[C@@H]1CC[C@@H]2C(=O)CO,-13.2% (inactive),
CCCCCCCCCCCCCCCCCC(=O)OC(CC(=O)O)C[N+](C)(C)C (configuration not stated),-11.9% (inactive),
O=C1NC(=O)C(c2ccccc2[N+](=O)[O-])=C1Nc1ccc(O)c(Cl)c1,-29.5% (inactive),
CCC(=O)c1ccc2c(c1)N(CCCN(C)C)c1ccccc1S2,-10.4% (inactive),
CCn1nc(C(=O)O)c(=O)c2cc3c(cc21)OCO3,-3.83% (inactive),
CN1Cc2sccc2C(c2ccc(O)c(O)c2)C1 (configuration not stated),-7.5% (inactive),
OCC1OC(n2cnc3c(NO)ncnc32)C(O)C1O (configuration not stated),116% (inactive),
OCC1OC(n2cnc3c(=S)nc[nH]c32)C(O)C1O (configuration not stated),-8.37% (inactive),
Nc1ccnc2c1ncn2[C@@H]1O[C@H](CO)[C@@H](O)[C@H]1O,,14.1 µM (active)
COc1cc(/C=C(\C#N)C(=O)c2ccc(O)c(O)c2)cc(I)c1O,-14.5% (inactive),
Nc1nc(Nc2ccccc2)nc2c1ncn2[C@@H]1O[C@H](CO)[C@@H](O)[C@H]1O,-12% (inactive),
C=CCN1CCc2c(cc(O)c(O)c2Br)[C@@H](c2ccccc2)C1,-16.5% (inactive),
CC(C)NC[C@@H](O)c1ccc(O)c(O)c1,-5.82% (inactive),
CN(C)[C@@H]1C(=O)C(C(N)=O)=C(O)[C@@]2(O)C(=O)C3=C(O)c4c(O)ccc(Cl)c4[C@@H](O)[C@H]3C[C@@H]12,-21.8% (inactive),
OC[C@H]1O[C@H](n2cnc3c(N[C@H]4CCC[C@@H]4O)ncnc32)[C@H](O)[C@@H]1O,2.19% (inactive),
O=c1c(-c2ccc(O)cc2)coc2cc(O)cc(O)c12,-8.39% (inactive),
O=C1Cc2c([nH]c3ccc(Br)cc23)-c2ccccc2N1,-5.93% (inactive),
Cc1cc2c(cc1Cl)N(C(=O)Nc1ccc(Oc3cccnc3C)nc1)CC2,-5.64% (inactive),

Structure (SMILES),"activity change, negative = inhibition",Potency
NS(=O)(=O)c1cccc2c1c([N+](=O)[O-])cc1nc(O)c(O)nc12,-10% (inactive),
Cc1cccc(C)c1OCC(N)C(C)C (configuration not stated),-3.53% (inactive),
COC(=O)[C@@H]1[C@H]2C[C@H]3c4[nH]c5ccccc5c4CCN3C[C@@H]2CC[C@@H]1O,-4.61% (inactive),
N#C/C(=C\c1ccc(O)c(O)c1)C(=O)c1ccc(O)c(O)c1,-6.84% (inactive),
N#C/C(=C\c1ccc(O)c(O)c1)C(=O)Nc1ccccc1,-21.1% (inactive),
CN1CCN(CCCN2c3ccccc3Sc3ccc(Cl)cc32)CC1,-16.6% (inactive),
Nc1nc(F)nc2c1ncn2[C@@H]1O[C@H](CO)[C@@H](O)[C@@H]1O,-13.1% (inactive),
COc1cc2nc(N3CCCN(C)CC3)nc(N3CCN(C)CC3)c2cc1OC,-10.6% (inactive),
c1ccc(CN2CCC3(CCCc4ccccc43)CC2)cc1,-10.1% (inactive),
Nc1ncnc2c1ncn2[C@@H]1O[C@H](C(=O)N2CCN(CC(=O)Nc3cccc4c3CNC4=O)CC2)[C@@H](O)[C@H]1O,-19.9% (inactive),
C/C(=C\CNc1ncnc2c1ncn2[C@@H]1O[C@H](CO)[C@@H](O)[C@H]1O)CO,92.7% (inactive),
Cc1ccc(S(=O)(=O)/C=C/C#N)cc1,,15.8 µM (active)
Nc1nc(=S)c2ncn([C@H]3O[C@@H](CO)[C@@H](O)[C@@H]3O)c2[nH]1,-7.78% [at 28.5 µM] (inactive),
S=C(S)N1CCCC1,,25.1 µM (active)
COC(=O)[C@H]1[C@H]2C[C@H]3c4[nH]c5ccccc5c4CCN3C[C@H]2CC[C@@H]1O,-21% (inactive),
CC(C)NCC(O)c1ccc(O)c(O)c1 (configuration not stated),-11.3% (inactive),
Nc1ncnc2c1ncn2[C@@H]1O[C@H](COP(=O)(O)OP(=O)(O)OC[C@H]2OC(O)[C@H](O)[C@@H]2O)[C@@H](O)[C@H]1O (some centres not stated),326% (inactive),
CC(C)(C)c1ccc(S(=O)(=O)/C=C\C#N)cc1,,11.2 µM (active)
